Screens (PubChem BioAssay)
Cruzain noTriton: qHTS Assay for Promiscuous and Specific Inhibitors of Cruzain (without detergent) | Cruzipain (Trypanosoma cruzi), P25779 | purified cruzain, Z-FR-AMC fluorescence, no detergent | Potency, µM, without a hit: max response, negative = inhibition, most hits filed as inhibitors | 200,000 tested, 2.3% active | AID 1476, 2009;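 also: plate controls were enzyme without inhibitor for no effect and buffer without enzyme for full effect; nearly all actives have a fitted effect of over 40% in size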
Target sequence (P25779 123-467 limits assumed): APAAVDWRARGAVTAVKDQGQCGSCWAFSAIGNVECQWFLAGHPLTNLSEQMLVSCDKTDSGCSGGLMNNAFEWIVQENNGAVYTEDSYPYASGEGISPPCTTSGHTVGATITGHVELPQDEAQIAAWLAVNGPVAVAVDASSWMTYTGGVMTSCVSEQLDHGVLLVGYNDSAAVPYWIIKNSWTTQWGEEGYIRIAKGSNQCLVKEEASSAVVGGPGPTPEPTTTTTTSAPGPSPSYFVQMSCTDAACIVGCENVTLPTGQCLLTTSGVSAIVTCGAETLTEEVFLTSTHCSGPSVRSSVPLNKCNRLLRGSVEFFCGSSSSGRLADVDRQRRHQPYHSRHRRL
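Detergent-free condition (0.00005% Triton X-100) in acetate buffer pH 5.5 with DTT. 1.5 nM enzyme and compound were pre-mixed 15 min, then 2 uM Z-FR-AMC substrate added; reaction progress from fluorescence change between first and third reads (60 s).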
Cruzain Triton: qHTS Assay for Promiscuous and Specific Inhibitors of Cruzain (with detergent). Cruzipain (Trypanosoma cruzi), P25779. purified cruzain, Z-FR-AMC fluorescence, 0.01% Triton. Potency, µM, without a hit: max response, negative = inhibition, actives largely listed as inhibitors. 200,000 tested, 0.43% active. AID 1478, 2009;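 also: plate controls were neutral wells for no effect and buffer without enzyme for full effect; nearly all actives have a fitted effect of over 40% in size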
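Sodium acetate buffer (100 mM, pH 5.5) containing 5 mM DTT and 0.01% Triton X-100 hosted 1.5 nM cruzain and test compound for 15 min at room temperature. Cleavage of 2 uM Z-FR-AMC was then tracked by fluorescence.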
The depositor's hits bear a star; ? = inconclusive. Compounds with a hit are over-represented: about 2.4% of the library has one in this group of screens. Calls follow the shape of the dose curve; as a rule, active = well fitted curve in the direction sought with a large enough effect; inconclusive = small, poorly fitted or top-dose-only effect, or another doubt; inactive = no such curve, though single readings can be large; an effect the other way counts as inactive or inconclusive. Potency is read from the fitted curve at half-maximal effect.

SMILES	Cruzain noTriton	Cruzain Triton
Cc1cc(C)n(C(C)CC(=O)Nc2ccc(C)c(F)c2)n1 (configuration not stated)	1%	-2%
Nc1cccc(C2=Nc3cccc4cccc(c34)N2)c1	7.9µM*	-3%
CCN(CC)S(=O)(=O)c1ccc2c(c1)N(CC(=O)Nc1cccc(C#N)c1)C(=O)CO2	4%	-1%
COc1cc(C2CC(=O)N(Cc3ccc(F)cc3)c3ccccc3S2)cc(OC)c1OC (configuration not stated)	?	-6%
CCC1(CC)Cc2ccccc2-c2nc(-c3ccccc3)oc(=O)c21	?	-1%
CC(C)[C@H](NC(=O)[C@H](CCCN=C(N)N)NC(=O)NC(Cc1ccccc1)C(=O)O)C(=O)NC(C=O)CCCN=C(N)N (some centres not stated)	0.032µM*	0.035µM*
C/C(=C\C(=O)c1ccc(F)cc1)Nc1ccc(N2CCOCC2)cc1	-12%	0%
Cc1ccc(CNc2ccc3c(c2)OCO3)cc1	25µM*	-3%
Cn1cccc1C(=O)N1CCC2(CC1)CN(C(=O)Nc1ccccc1)C2	-4%	0%
COc1ccc(OC)c(C(=O)CN2CCN(S(=O)(=O)c3ccc(Br)cc3)CC2)c1	25µM*	2%
O=S(=O)(O)[C@@H](CO)c1ccccc1 (tested in a mixture with another compound)	2%	4%
CCOC(=O)c1cccc(NC(=O)c2cc(C)nc3c2c(C)nn3-c2ccc(C)cc2)c1	-23%	-7%
O=C(Nc1ccccc1)O/N=C/c1ccccc1Cl	8%	5%
CC(C)CCOc1ccc(C(=O)NCC2OCCc3ccccc32)cc1 (configuration not stated)	-2%	-2%
Cn1cccc1-c1cc2n(n1)CCC(=O)N2CCCC(=O)NCc1ccc(F)cc1	-3%	-1%
COc1ccc(NC(=O)c2ccc3c(c2)c(C)c(C)n3Cc2ccc(F)cc2)c(OC)c1	?	-1%
Cc1csc(NC(=O)c2cc3c(C)nn(Cc4ccccc4Cl)c3s2)n1	25µM*	-6%
COc1cc(C2C(C(=O)Nc3ccccc3)=C(C)Nc3nnnn32)cc(OC)c1OC (configuration not stated)	-4%	-3%
CCN(CC)CCNC(=O)c1cc2c(=O)n(C)c3cc(Cl)ccc3c2s1	10%	-3%
CCOC(=O)c1c(-c2ccccc2Cl)csc1NC(=O)c1cc(S(=O)(=O)N2CCOCC2)ccc1C	25µM*	-2%
CCCC1=Nc2cc(C(=O)NCc3ccccc3)ccc2Sc2ccccc21	5%	-6%
CN(C)c1ccc(CNc2nc(-c3ccco3)nn2S(=O)(=O)c2ccc(Cl)cc2)cc1	2%	-3%
O=C1S/C(=C/c2ccccc2)C(=O)N1CC(O)Cn1c2ccccc2c2ccccc21 (configuration not stated)	-81%	0%
COc1ccc(NC(=O)c2cc3c([nH]c2=O)CC(c2ccccc2)CC3=O)cc1 (configuration not stated)	12%	0%
C=CCn1cc(/C=N\NC(=O)c2cc3c(ccc4ccccc43)o2)c2ccccc21	16µM*	0%
SMILES	Cruzain noTriton	Cruzain Triton
Cc1cc(C)c(S(=O)(=O)Nc2ccc(-c3ccc(N4CCCCC4)nn3)cc2)cc1C	?	-5%
CCc1nn(CC(=O)NC(C)CCc2ccccc2)c(=O)c2cc3c(OC)cccc3n12 (configuration not stated)	-1%	1%
O=C(N/N=C/c1c[nH]c2ccccc12)c1cccc([N+](=O)[O-])c1	1%	-12%
Cc1nc(NC(=O)/C=C/c2ccccc2)sc1C(=O)Nc1ccccc1Cl	10µM*	-3%
Cc1nc(NC(=O)c2ccccc2)sc1Cc1ccc2c(c1)OCO2	?	-4%
COC(=O)CNC(=O)C1CCN(C(=O)OCc2ccccc2)CC1	-1%	-5%
OCCNc1nc(Nc2ccccc2)nc2ccccc12	16µM*	?
CCOc1ccc(NS(=O)(=O)c2ccc3[nH]c4c(c3c2)CCCCC4)cc1	-15%	-14%
CC(NC(=O)c1ccccc1)C(=O)OCC(=O)N1c2ccccc2Sc2ccccc21 (configuration not stated)	-5%	?
Cc1ccc(-c2nnc(Nc3ccc(Cl)c(Cl)c3)c3ccccc23)cc1S(=O)(=O)NCCO	15%	-2%
O=C(Nc1nc(-c2ccc3ccccc3c2)cs1)C1CCN(S(=O)(=O)c2cccs2)CC1	3.2µM*	-2%
O=C(Cn1ncn2c(cc3cc(F)ccc32)c1=O)NC1CCCCC1	1%	0%
COc1ccccc1/C=C/c1nc(C#N)c(N2CCN(C)CC2)o1	25µM*	-29%
O=c1oc2ccccc2cc1-c1csc(Cc2nc(-c3ccc(Cl)cc3)cs2)n1	10µM*	-2%
O=C(/C(=C(/[O-])c1ccccc1)[n+]1ccccc1)c1ccc([N+](=O)[O-])cc1	-19%	-5%
COCCN1CN(S(=O)(=O)c2ccccc2)c2nc3ccccc3nc21	-3%	-13%
COC(=O)c1c(NC(=O)COc2cc(C)c(Cl)c(C)c2)sc2c1CCCC2	16%	6%
Cc1ccc2sc(NNC(=O)c3cc(-c4cccs4)nc4ccccc34)nc2c1C	10µM*	0%
CS(=O)(=O)c1ccc2nc(NC(=O)Nc3cccc(Cl)c3)sc2c1	?	-2%
COc1cc(NS(=O)(=O)c2ccc(Nc3nc(-c4cccc([N+](=O)[O-])c4)cs3)cc2)nc(OC)n1	32µM*	-9%
CCOc1ccc2cc(C#N)c(SCC(=O)NC(C)CC)nc2c1 (configuration not stated)	13µM*	3%
CCN(CC)c1ccc(NC(=O)C2COc3ccc(OC)cc3C2)c(C)c1 (configuration not stated)	19%	2%
CCOC(=O)CSc1nc(-c2ccc(C)cc2C)cc(-c2ccccc2)c1C#N	7%	0%
O=C(/C=C\c1ccco1)Nc1nc(-c2ccccc2)cs1	10%	1%
COc1ccc(-c2oc3ncn4nc(Cc5ccccc5)nc4c3c2-c2ccc(OC)cc2)cc1	10µM*	-10%
SMILES	Cruzain noTriton	Cruzain Triton
CC(C)Oc1ccc(CNC(=O)Cn2ncn3nc(-c4cccs4)cc3c2=O)cc1	6%	-7%
CCN(C(=O)CSc1nc2ccccc2n1Cc1ccccc1C#N)c1ccccc1	?	0%
COC(=O)c1ccccc1NC(=O)c1ccc2c(c1)CCN2S(C)(=O)=O	-3%	1%
Cc1ccc(C(=O)NCCc2nc3ccccc3[nH]2)cc1[N+](=O)[O-]	16%	4.5µM*
O=C1C(=O)c2ccccc2C(O)=C1C(CCc1ccccc1)C1=C(O)c2ccccc2C(=O)C1=O	5%	-3%
CCNc1cc2oc(=O)c(CN3CCOCC3)c(C)c2cc1C	?	28µM*
COC(=O)c1cc2sc(C)cc2n1CC(=O)Nc1ccc(C)c(C)c1	-3%	-2%
O=C(CSc1ncc2c(n1)-c1cc(Cl)ccc1N(Cc1ccccc1)S2(=O)=O)NCc1ccccc1	16µM*	-4%
COc1cccc(OCc2cc(/C=N/NC(=O)c3ccn[nH]3)ccc2OC)c1	-20%	1%
CCc1ccc(C(=O)c2cnc3ccc(F)cc3c2S(=O)(=O)c2ccccc2)cc1	-29%	-2%
O=c1oc2c(CN3CCOCC3)c(O)c(Cl)cc2c2c1CCCC2	?	28µM*
O=C(Nc1nc2ccccc2s1)c1cc(-c2ccccc2)nn1-c1ccccc1	10µM*	-2%
COc1ccc(C)cc1NC(=O)CC(=O)Nc1ccc2nc3n(c(=O)c2c1)CCCCC3	?	-2%
Nc1nc(SCC(=O)NCc2ccc(F)cc2)[nH]c(=O)c1NC(=O)c1ccc(Cl)cc1	25µM*	2%
